Assay outcomes: PubChem BioAssay, The Scripps Research Institute Molecular Screening Center
In the library only some 4.5% were active in any assay of this set; here they are far more common.
DAX1 inh-1 = NR0B1 (DAX1) inhibition. HEK293 Gal4-DAX1 luciferase reporter, luminescence. AID 504766. inhibition, % at 6.75 µM. P51843. hit rate 0.99% among 340,000;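 active = inhibition above the mean over all tested compounds plus 3 SD, cut at about 4.2% in these data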;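 also: 0% = DAX1-transfected cells with DMSO and 100% = empty-vector control cells with DMSO; inhibition shows as a rise in luminescence from relieved DAX1 repression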
Target sequence (P51843 207-470 limits assumed): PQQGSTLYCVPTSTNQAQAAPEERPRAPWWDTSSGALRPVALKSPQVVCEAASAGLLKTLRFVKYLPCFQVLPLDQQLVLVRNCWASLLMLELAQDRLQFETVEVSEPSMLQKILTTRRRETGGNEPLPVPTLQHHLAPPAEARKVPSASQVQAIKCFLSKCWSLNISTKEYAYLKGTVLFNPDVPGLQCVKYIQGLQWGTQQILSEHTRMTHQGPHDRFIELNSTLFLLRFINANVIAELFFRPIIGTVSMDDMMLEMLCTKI
ssDAF12 agonist = activators of S. stercoralis DAF-12 nuclear receptor; HEK293 ssDAF-12/GRIP1 lit1-tk-luc reporter, luminescence; % of 3 µM dafachronic acid response; activation, % at 6.8 µM; hit rate 1% among 370,000; AID 652126;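 active = activation above the mean over all tested compounds plus 3 SD, cut at about 0.9% in these data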;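 also: 0% = DMSO-only wells and 100% = 3 µM delta7-dafachronic acid wells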
DAX1 inh-2 = inhibitors of DAX1 repression of SF-1 activated StAR promoter; inhibition, % at 6.8 µM; hit rate 1.1% among 370,000; HEK293T StAR-luciferase reporter, SF-1/DAX-1 repression relief; AID 652010;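 active = inhibition above the mean over all tested compounds plus 3 SD, cut at about 3.6% in these data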;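 also: 0% = DAX-1 cells with DMSO and 100% = cells lacking DAX-1 with DMSO; higher inhibition means more luminescence from relief of DAX-1 repression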
hcDAF12 agonist = activators of H. contortus DAF-12 nuclear receptor. activation, % at 6.8 µM. HEK293 hcDAF-12 lit1-tk-luc reporter, luminescence; 0% DMSO, 100% Δ7-dafachronic acid. hit rate 1.4% among 370,000;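 active = activation above the mean of all tested compounds plus 3 SD, cut at about 5.5% in these data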;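 also: 100% = response to 3 µM Δ7-dafachronic acid high control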
FXN GAA850 act = increases GAA850 frataxin promoter reporter activity; activation, % at 6 µM; hit rate 0.56% among 360,000; HEK293 lucGAA850 FXN promoter luciferase reporter, 24 h; percent of 10 µM SAHA response; AID 540364;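 active = activation above the average of all compounds screened plus 3 SD, cutoff fixed separately per campaign, cut at about 7.5% in these data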;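 also: 0% = DMSO wells and 100% = 10 µM SAHA wells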
hgDAF12 agonist = hgDAF-12 agonism, primary luciferase screen. HEK293 GAL4-hgDAF12 UAS-luciferase reporter, agonist luminescence; normalized to butyrate control. activation, % at 6.8 µM. hit rate 1.8% among 370,000. AID 687014;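 active = activation above a cutoff set at the mean of all screened compounds plus 3 SD, cut at about 10% in these data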;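 also: 0% = DMSO wells and 100% = sodium butyrate wells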
Active calls of the source: *; / = no result given; ! = not confirmed by another sample.

SMILES | DAX1 inh-1 | ssDAF12 agonist | DAX1 inh-2 | hcDAF12 agonist | FXN GAA850 act | hgDAF12 agonist
CN1CC(O)([C@H](Cc2ccccc2)NC(=O)OC(C)(C)C)OCC1C(=O)NCc1cccc2ccccc12 (stereo partly specified) | / | -1.8 | / | -2.0 | / | 2.7
CCc1cccc(CC)c1NC(=O)C(NS(=O)(=O)c1cccs1)c1ccccc1 (stereo unspecified) | -0.1 | -1.8 | -0.9 | -0.8 | -0.9 | -1.1
CCCCCCn1cnc2c(oc3nc4c(cc32)CCCC4)c1=O | -1.3 | -1.1 | 0.6 | 0.2 | 4.1 | 7.5
O=C(c1cccc(C(F)(F)F)c1)N1CCN(CCc2ccccc2)CC1 | -0.3 | -0.5 | 0.2 | -0.9 | -0.6 | 2.5
CCOc1cc(CNc2ccc3c(c2)CCC3)ccc1O | 1.4 | 1.2* | -1.1 | 4.5 | -3.0 | 2.8
CCCCCN1CCCCC(NC(=O)c2cccc(C(F)(F)F)c2)C1=O (stereo unspecified) | / | -0.8 | 0.3 | -1.9 | / | 0.7
FC(F)(F)c1ccccc1Cc1c(C2CCCCC2)nc2c3ccccc3ccn12 | / | 1.7* | 1.6 | 2.3 | / | 3.4
Cc1ccc(C(=O)C[n+]2cccc3ccccc32)cc1 | 1.6 | 1.7* | 0.1 | 6.0* | 2.2 | 4.2
CC1(Cc2cc(Cl)ccc2C(F)(F)F)C(=O)Nc2cc(F)ccc21 (stereo unspecified) | / | / | / | / | 0.2 | /
CC1CCCCC1NC(=O)C1CCN(S(=O)(=O)c2ccc3c(c2)CCC(=O)N3)CC1 (stereo unspecified) | 5.1* | -1.7 | 0.1 | 1.0 | -1.0 | -2.6
Brc1ccc2nc(-c3ccco3)c(Cc3ccsc3)n2c1 | / | 1.0* | -0.9 | 2.3 | / | 1.1
CN(Cc1ccccc1)S(=O)(=O)c1cccc(C(=O)OCC2CCCCC2)c1 | / | -1.7 | -0.1 | -0.2 | / | -1.3
CN(Cc1cccc(Cl)c1Cl)C(=O)CCNC(=O)c1ccco1 | -0.8 | -0.3 | 4.1* | 2.5 | -0.7 | -0.9
COc1ccc(NC(=O)c2ccc(C)cc2)c(OC)c1 | 1.1 | -0.3 | 1.1 | 4.4 | 5.2 | 11.7*
CCOC(=O)[C@@H](C)NS(=O)(=O)N(Cc1ccccc1)[C@H](C(=O)OC)C(C)C | -0.2 | -1.5 | 0.2 | 1.0 | 2.4 | 3.4
COC(=O)[C@]12C[C@H](CC(=O)N3CCC(c4ccccc4)CC3)C(=O)N(Cc3ccc(Cl)cc3Cl)C1=C[C@H](C(C)(C)C)O[C@@H]2C | / | 1.1* | -0.2 | -0.7 | / | -2.7
COc1ccc(Cn2c(O)c(C=Nc3ccc(OC)cc3)c3ccccc3c2=O)cc1 | -0.1 | -1.6 | 0.2 | -1.9 | 4.7 | -1.7
CCc1ccc(CCNC(=O)OC2CC3CC2[C@H]2CCCCN2[C@H]3C)cc1 (stereo partly specified) | / | -0.9 | 0.2 | 0.4 | / | 0.9
Cc1cccc(NC(=O)/C(C#N)=C/c2ccccc2O)n1 | 1.0 | 0.8 | 1.2 | 4.6 | 3.4 | 7.6
Cc1ccccc1-c1noc(-c2ccccc2C(=O)O)n1 | 2.3 | -1.2 | 0.9 | 0.4 | 0.2 | -2.2
Cc1cc(N/C=C(\C#N)S(=O)(=O)c2ccc(Cl)cc2)nc(C)n1 | 4.2* | -0.8 | -0.3 | 0.1 | 0.5 | 2.0
Cc1ccc(NC(=O)C2CCN(c3ncccn3)CC2)cc1C | / | -1.4 | -0.3 | -0.9 | / | 2.7
CC(=O)Nc1nc(C)c(-c2csc(Nc3ccccn3)n2)s1 | 3.4 | -1.4 | 0.8 | 2.7 | 1.8 | 10.5*!
CCc1ccc2cc(C)cnc2n1 | / | 0.4 | 1.9 | 2.6 | / | 1.7
CCn1c(SCC(=O)OC(C)C)nnc1-c1ccccc1OC | 1.8 | 1.1* | 0.7 | 3.7 | -0.1 | -1.6
SMILES | DAX1 inh-1 | ssDAF12 agonist | DAX1 inh-2 | hcDAF12 agonist | FXN GAA850 act | hgDAF12 agonist
O=C(CSCc1ccccc1)Nc1ccc2c(c1)OCO2 | 2.1 | 0.3 | 3.8* | 2.5 | 1.3 | 8.0
C#CCn1c(C)cc(C)c(S(=O)(=O)c2ccccc2)c1=O | 2.8 | -1.2 | 2.8 | 2.2 | 4.7 | 11.1*
CC(=O)OCC(=O)C1(O)CCC2C3CCC4=CC(=O)CCC4(C)C3C(O)CC21C (stereo unspecified) | -0.3 | -1.4 | 3.7* | -0.4 | 0.8 | -3.1
COc1cccc(/C=C/C(=O)c2ccc[nH]2)c1 | 2.0 | 1.2* | 1.3 | 3.2 | 3.6 | 6.2
Cc1ccc(S(=O)(=O)NCc2cn3c(C)csc3n2)cc1 | -0.1 | -1.5 | -0.4 | -1.3 | 2.3 | -0.7
S=C(c1ccc(-c2cccc(Cl)c2)o1)N1CCOCC1 | 3.1 | -0.4 | 3.5 | 5.5 | 6.4 | 13.1*
COC(=O)[C@]12C[C@H](CC(=O)NCc3cccc4ccccc34)C(=O)N(CCC3=CCCCC3)C1=C[C@H](C1CCCC1)O[C@@H]2C | / | -0.9 | -1.4 | 1.8 | / | 1.7
